Screening results as filed in PubChem.
Sampled rows, rich in hits. Any-hit rate of the full collection: about 3.6%.
TRHR enhancer: allosteric enhancers of human TRH receptor; P34981; TRHR cells, fluo-8 calcium fluorescence, EC20 TRH enhancement; enhancement, % at 2 µM; 0.66% of 360,000 active; AID 493056; in the data active = enhancement above about 30%; note: 0% is about no effect
Target sequence (P34981 whole entry, looked up): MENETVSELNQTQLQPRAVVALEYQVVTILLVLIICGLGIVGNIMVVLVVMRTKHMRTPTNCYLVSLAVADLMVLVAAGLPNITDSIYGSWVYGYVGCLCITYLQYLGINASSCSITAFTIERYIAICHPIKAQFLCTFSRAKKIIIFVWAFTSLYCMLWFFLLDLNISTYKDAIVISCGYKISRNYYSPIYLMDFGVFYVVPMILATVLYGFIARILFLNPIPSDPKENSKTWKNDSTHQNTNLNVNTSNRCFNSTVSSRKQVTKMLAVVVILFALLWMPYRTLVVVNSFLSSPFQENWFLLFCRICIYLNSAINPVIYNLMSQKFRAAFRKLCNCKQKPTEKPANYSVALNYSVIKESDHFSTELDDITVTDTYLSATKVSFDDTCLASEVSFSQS
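TRHR-expressing cells loaded with fluo-8 calcium dye were read kinetically (ex 480/em 530) during compound addition, then stimulated with an EC20 of TRH (10 nM final). Enhancement of the Gq-mediated intracellular calcium response was scored.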
D1 antagonist: blocks dopamine activation of the human D1 receptor; P21728; HEK293 TREx D1 cells, calcium flux, dopamine EC80; hits give low values; activity change, negative = inhibition, % at 10 µM; 3.2% of 360,000 active; in the data active = activity change below about -30%; note: % is set by controls: 0 for no effect and ±100 for the full control effect
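Tetracycline-induced HEK293 Trex D1 cells, force-coupled to calcium, dye-loaded; compounds added and read 180 s, then EC80 dopamine added and calcium flux tracked kinetically another 180 s.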
D1 PAM: human D1 dopamine receptor positive modulation; P21728; HEK293 TREx D1 cells, calcium flux, dopamine EC20 potentiation; potentiation, % at 10 µM; 0.036% of 360,000 active; in the data active = potentiation above about 30%; note: 0% is about no effect
D1 ag: human D1 receptor agonism | HEK293 T-REx D1 cells, calcium flux, agonist mode | 1% of 360,000 active | P21728 | activation, % at 2 µM; note: 0% is about no effect
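Tetracycline-induced HEK293 TREx D1 cells, force-coupled to calcium signalling, were dye-loaded with a no-wash calcium kit. Compound was pin-added after a 10 s baseline. Fluorescence was read kinetically at 1 cycle/s for 180 s, with calcium rises flagged as agonism.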
LDHA block: LDHA (human) enzyme inhibition. 0.15% of 480,000 active. purified LDHA, NADH/diaphorase-resazurin fluorescence; hits give low values. P00338. AID 1347041. activity change, % (values are at about 110 or 230 µM); in the data active = activity change below about -30%;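 note: plate controls were DMSO wells for no effect and wells without enzyme for full effect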
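Remaining NADH was detected by diaphorase (0.133 mg/mL) converting 37 µM resazurin to fluorescent resorufin, read at 0 and 20 minutes. The preceding 5-minute room-temperature reaction used 2 nM LDHA, 0.2 mM sodium pyruvate and 0.06 mM NADH at pH 7.4.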
TRHR ag: agonists of human TRH receptor; TRHR cells, calcium flux fluo-8, FDSS agonist mode; AID 493084; P34981; 0.18% of 360,000 active; activation, % at 2 µM; note: 0% is about no effect
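Agonist-mode FDSS calcium read (Ex 480/Em 530, 1 s cycles) in 1536-well TRHR cells with fluo-8 dye, after 10-cycle baseline and 23 nL compound addition; TRH at EC20 (10 nM final) added afterwards for the enhancer phase.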
An asterisk follows results filed as active; / = no result given. Cut-off read from the data, not from the text of the source, unless noted: active = activation above about 30%; inactive = the rest.

SMILES	TRHR enhancer	D1 antagonist	D1 PAM	D1 ag	LDHA block	TRHR ag
CC(NC(=O)Nc1ccc([N+](=O)[O-])cc1)C(c1ccccc1)N1CCOCC1 (stereo unspecified)	1.6	167.3	-1.1	172.9*	-11.3	-0.5
COC(=O)c1c(-c2ccc(C)cc2)csc1NC(=O)c1ccoc1C	/	/	/	/	-3.6	/
Cc1cccc(NC(=S)NC2CC3CCCC(C2)N3Cc2cccs2)c1 (stereo unspecified)	4.7	-88.9*	-19.6	13.1	4.0	2.0
O=C(CN1C(=O)/C(=C\c2ccccc2Cl)Sc2ccccc21)NCCCN1CCOCC1	-3.9	-1.3	-9.0	17.0	-2.7	1.7
O=C(O)c1cnc(-c2ccccc2)nc1Sc1cccc(Cl)c1	-0.1	4.4	-6.5	1.0	-22.4	-1.0
CC1CCC2(CC1)NC(=O)N(Cc1coc(-c3cccs3)n1)C2=O (stereo unspecified)	/	/	/	/	-10.3	/
CCOC(=O)C1CCN(S(=O)(=O)Cc2ccccc2)CC1	9.7	10.6	-3.1	-0.2	-0.2	0.2
O=C(CN1CCN(C(=O)C2CCCO2)CC1)Nc1ccc(Cl)cc1 (stereo unspecified)	-3.2	-30.4*	4.5	-0.6	0.4	0.2
COC(=O)c1cc(S(=O)(=O)NCCN2CCN(c3ccccc3F)CC2)c[nH]1	3.0	-42.5*	-10.7	4.1	-1.4	1.3
CCCCCCCCCCC(=O)Nc1c(CC)cccc1CC	/	/	/	/	1.2	/
Cc1nnc(N2C(=O)C(O)=C(C(=O)c3ccco3)C2c2ccc(F)cc2)s1 (stereo unspecified)	11.4	10.5	-0.2	35.7*	2.7	21.1
CCc1ccc(-c2cc(C)no2)cc1S(=O)(=O)N1CCCN(Cc2ccc(F)cc2)C1	-5.6	-31.3*	-4.2	6.7	-3.4	0.8
O=C(N/N=C/c1sc2ccccc2c1O)c1cccc2ccccc12	4.9	0.8	0.2	31.4*	2.1	5.7
Cc1ccc(N(C)C(=O)c2sc3nc4n(c(=O)c3c2C)CCCC4)cc1C	-5.1	9.9	1.0	1.4	-3.6	1.1
CN1CCC(OC(c2ccccc2)c2ccccc2)CC1	9.9	-37.0*	-4.8	23.7	-2.5	-0.8
Cc1cc(/C=C2/NC(=O)N(Cc3ccccc3F)C2=O)c(C)n1-c1ccccn1	2.5	-42.7*	-3.5	2.1	3.7	-0.2
COc1cc(OC)cc(C(=O)NNC(=O)C2CSC3(C)CCC(=O)N23)c1 (stereo unspecified)	-0.6	18.7	0.7	-0.4	-8.5	0.4
CC(C)CSC1=NSC2=NC(=O)/C(=C\c3coc4ccccc4c3=O)C(=N)N12	-2.6	-22.2	-9.1	240.2*	-5.9	51.0*
O=C(C1CCC1)N1CCc2cc(S(=O)(=O)NCCN3CCN(c4ccccc4F)CC3)ccc21	0.3	-39.1*	-10.5	3.3	-4.0	1.9
COc1cc(/C=N\NC(=O)c2ccc(-c3ccccc3)cc2)cc(OC)c1OC(C)=O	3.6	5.6	-4.9	5.0	-1.6	0.2
Cc1ccccc1Cn1nc(C)c(NC(=O)c2cc3n(n2)C(C(F)F)CC(C(F)F)N3)c1C (stereo unspecified)	6.5	-50.9*	-2.5	-0.5	-3.3	-0.1
O=C(NN1C(=O)C2C3C=CC(C4CC34)C2C1=O)c1ccc(Cl)c(Cl)c1 (stereo unspecified)	30.0*	-13.5	-0.1	1.4	-8.6	1.0
CCCCNC(=O)CNC(=S)N(Cc1ccccc1F)C1CCCCC1	-1.0	-36.7*	-3.0	0.1	-5.0	-1.4
CCCCCCN1C=CC=C/C1=C\C=C(C#N)C#N	-3.4	-7.2	6.8	63.7*	-4.0	27.9
CCCCC(CC)CNC(=O)c1cccs1 (stereo unspecified)	1.9	-62.0*	-2.2	-0.8	-9.3	0.1
SMILES	TRHR enhancer	D1 antagonist	D1 PAM	D1 ag	LDHA block	TRHR ag
Cc1sc2ncnc(N(C)CCc3ccccn3)c2c1C	6.4	-4.1	-3.3	1.8	-32.3*	0.0
COC(=O)CCNC(=O)N1CCc2[nH]cnc2C1c1ccc(OC)cc1F (stereo unspecified)	/	/	/	/	12.7	/
O=C(Nc1ccc(Cl)cc1)N1CCN(C(=O)C2CCCO2)CC1 (stereo unspecified)	-4.4	-19.8	-2.7	1.1	-1.7	0.1
CC1=CC(C)(C)N(C(=O)c2ccccc2)c2ccccc21	-6.1	2.3	-5.2	10.2	-6.0	-0.6
CC1CCN(S(=O)(=O)c2ccc3c(c2)oc(=O)n3CC(=O)N2CCc3ccccc3C2)CC1	-3.6	-64.7*	/	0.4	-7.4	0.0
Cc1ccc(C2=NN(C(=O)CNCCO)C(c3cccs3)C2)cc1 (stereo unspecified)	3.1	-32.6*	-5.2	2.4	-2.2	1.2
Cc1cnc(C(=O)NCC(c2ccccc2)c2c[nH]c3ccccc23)cn1 (stereo unspecified)	/	/	/	/	-4.7	/
Cc1ccc(C(=O)O)cc1NC(=S)NCCc1ccccc1	6.0	8.1	7.0	-0.7	-4.1	0.9
COc1ccc(C)cc1Nc1n[n+](C)c(-c2c3ccccc3cc3ccccc23)s1	0.2	-20.6	2.5	3.4	2.0	0.0
CC1(c2cccc(Br)c2)NC(=O)N(CC(=O)c2ccc3c(c2)OCCO3)C1=O (stereo unspecified)	/	/	/	/	-3.7	/
Cc1ccc(Cl)cc1NC(=O)CCNC(=O)CCC(=O)c1cccs1	/	/	/	/	11.0	/
CCOC(=O)NC(c1ccccc1)C(C(=O)OCC)C(=O)OCC (stereo unspecified)	/	/	/	/	6.0	/
COc1ccc2nc(NS(=O)(=O)c3ccc(C)cc3)c(Nc3ccc4c(c3)OCO4)nc2c1	/	/	/	/	20.2	/
CCCCN(C)CC(O)Cn1cc(/C=C/C(=O)c2ccc(Br)cc2)c2ccccc21 (stereo unspecified)	-3.0	-56.7*	-3.0	125.6*	2.9	7.4
COCCCN1CCN(C2Cc3ccccc3Sc3ccc(Cl)cc32)CC1 (stereo unspecified)	1.7	-85.5*	-18.1	3.7	-1.1	0.9
c1ccc(-c2ccccc2OCCOCCN2CCCCC2)cc1	2.5	-47.0*	-10.9	24.1	-17.5	0.7
C=CCn1c(SCCC)nc(O)cc1=O	-12.2	-26.4	-4.8	128.2*	2.2	26.0
Cc1ccc(C)c(Nc2nc(-c3ccc(-c4ccccc4)cc3)cs2)c1	/	/	/	/	-1.3	/
O=C(COC(=O)CNC(=O)c1cccc([N+](=O)[O-])c1)Nc1nc2ccccc2s1	-3.2	-8.0	-8.0	3.5	-5.0	0.2
CNC(=O)c1ccc(CN(C2CC2)S(=O)(=O)c2ccc3c(c2)CCC3)cc1	/	/	/	/	7.8	/
O=C(Cn1nnc(-c2ccc(Cl)cc2)n1)NC1CCN(Cc2ccccc2)CC1	-2.2	-59.5*	-10.0	37.2*	-1.9	-0.4
FC(F)(F)c1cccc(Nc2c3c(nc4ccc(Cl)cc24)CCC3)c1	-5.9	-32.0*	-0.7	5.4	1.6	1.5
O=C(COc1ccccc1C(=O)NCc1ccccc1)Nc1ccc(Br)cc1	/	/	/	/	-0.5	/
COc1ccc(Nc2nc(N)c3ccccc3n2)c(OC)c1	1.2	-37.4*	-6.8	1.1	-2.3	-1.0
CCOC(=O)Cn1c(=O)n(C2CCCCC2)c2nc(-c3cccc(C)c3)nc(C(N)=O)c21	20.1	-85.7*	-1.0	1.8	-7.1	0.4
CCC1(c2ccc(OC)cc2)NC(=O)N(CC(=O)N2CCc3ccccc32)C1=O (stereo unspecified)	-1.3	5.9	-5.0	38.8*	-4.3	7.2
